# Compound activity: PubChem BioAssay, Broad Institute
# This is a sample that favours compounds with a hit; in the whole collection about 4% have one here.
# MITF TRPM1 HTS – activators of MITF-driven TRPM1 promoter reporter, primary screen, cell-based, SK-MEL-5, luciferase, single point | hit rate 0.75% among 300,000 | activation, % at 12.5 µM | SK-MEL-5 TRPM1-promoter luciferase, 24 h; % of positive control, neutral wells = 0;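 active = mean activation of at least 80% with every replicate also reaching 80%; inconclusive = mean reaches 80% but some replicate falls short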;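 note: 0% = neutral control wells and 100% = parthenolide positive control wells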
# LMP1 NFkB inh – EBV LMP1-driven NF-kappaB luciferase reporter inhibitors, primary screen, cell-based, luminescence, single point | inhibition, % at 12.5 µM | LMP1-induced NF-kappaB luciferase reporter cells | hit rate 0.69% among 350,000; in the data active = inhibition above about 41%; inconclusive = no clear call, values can overlap the other calls;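 note: 0% = neutral control wells and 100% = reference inhibitor control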
# TRPM1 prom inh – inhibitors of MITF-dependent TRPM1 promoter reporter, primary screen, cell-based, SK-MEL-5, single point, luciferase | SK-MEL-5 TRPM1 promoter luciferase, 24 h | inhibition, % at 12.5 µM | hit rate 0.83% among 330,000;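 active = mean inhibition across replicates of 60% or more, whatever share of single replicates reaches that level; inconclusive = some that reach 60%, reason not given; inactive = mean inhibition across replicates below 60%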
# esBAF inh – Bmi1 luciferase reporter increase in mESCs, primary screen, esBAF inhibitor project, mouse ES cells, Bmi1 luciferase knock-in, single point; 24 h; 100% = twice the neutral-well signal; reporter increase, % at 12.5 µM; hit rate 2% among 350,000; AID 602393, 2012; in the data active = activation above about 40%; inconclusive = no clear call, values can overlap the other calls;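 note: 0% = median of the plate's neutral control wells and 100% = double that signal; a rise in the Bmi1 reporter signal indicates esBAF inhibition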
# Wnt act – Wnt/beta-catenin pathway activators, primary screen, cell-based, plate reader, single point. Wnt/beta-catenin reporter cell assay, activator. activation, % at 9.35 µM. hit rate 1.2% among 300,000. AID 743398, 2014; in the data active = activation above about 30%, passing the limit was not always enough; inconclusive = no clear call, values can overlap the other calls;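 note: 0% = neutral control wells and 100% = positive control wells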
# C2C12 statin – suppressors of statin myotoxicity in C2C12 myotubes, primary screen, cell-based, single point, plate reader. C2C12 myotubes + simvastatin, ATP luminescence, 48 h; scaled: DMSO 0, geranylgeraniol control 100. rescue of ATP level, % at 7.49 µM. hit rate 0.78% among 330,000;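 active = mean ATP rescue above about 67%, or every replicate alone reaching that limit, limit read from the data, passing the limit was not always enough; inconclusive = no clear call, values can overlap the other calls; inactive = mean under the limit and some replicate under it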;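 note: myotubes were challenged with 10 µM simvastatin during compound exposure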
# * marks the source's active call; other numbers are inactive results; ? = inconclusive; . = not tested or not shown.
SMILES,MITF TRPM1 HTS,LMP1 NFkB inh,TRPM1 prom inh,esBAF inh,Wnt act,C2C12 statin
COC(=O)CCc1sc(Nc2ccccc2)nc1-c1ccc(OC)cc1,60.6,-42.0,-61.5,.,42.1*,.
CCc1ccc(NC(=O)CSc2nc(NS(=O)(=O)c3ccccc3)cc(=O)[nH]2)cc1,-4.9,-5.4,7.8,.,-0.5,.
O=C1N(c2ccccc2)C[C@@H]2C[C@@H](c3cc4ccccc4o3)N3CCC[C@@]123,-39.2,90.1*,39.6,.,-7.9,.
Cc1ccc(S(=O)(=O)N2CCCCC2)cc1NC(=O)Cn1ncc(Cl)c(Cl)c1=O,-100.7,-31.2,100.5*,-1.3,-27.4,2.4
CCCNC(=O)C[C@H]1C[C@H]2c3cc(NC(=O)Nc4ccc(OC)cc4)ccc3O[C@H]2[C@@H](CO)O1,.,.,.,1.3,.,1.0
Cc1ccn2c(C(=O)c3ccc(Cl)cc3)cnc2c1,?,-39.4,-83.7,.,42.9*,.
CCOc1ccc(N=c2scc(-c3ccccc3)n2CCO)cc1,29.5,-36.1,-24.4,44.8*,11.6,-0.1
CN(Cc1cccs1)C(=O)c1ccc(S(=O)(=O)N2CCCCC2)cc1,-0.3,1.9,1.2,.,-2.9,.
O=C(CN1C(=O)CCC1=O)Nc1nc(-c2ccccn2)cs1,-0.2,-0.7,4.0,-2.9,-1.3,7.8
CCOC(=O)c1cnc2c(-c3ccccc3)cnn2c1N,59.3,-34.4,-55.7,-14.7,38.4*,-18.3
CCOc1ccc(/C(C)=N/NC(=O)C(OC)c2ccccc2)cc1 (stereo not drawn),-2.4,6.8,7.0,.,1.3,.
CC(C)(C)c1ccc(-c2noc(CCC(=O)NCc3ccco3)n2)cc1,-82.3,-9.8,83.1*,.,-2.0,.
O=C(O)/C=C\C(=O)Nc1ccccc1C(=O)N1CCN(c2ccc(Cl)cc2)CC1,.,3.1,8.2,-6.6,0.0,88.0*
CC(=O)Nc1ccc(S(=O)(=O)N(C)c2ccccc2)cc1,3.1,-8.6,-2.9,0.4,0.8,.
COc1ccc(NC(=O)Cn2ncc(Cl)c(Cl)c2=O)cc1S(=O)(=O)N1CCOCC1,5.6,-14.4,-5.1,7.3,-11.8,20.2
COc1ccc(/C=N/Nc2nnc(C)n2N)cc1OC,-13.2,60.4*,11.4,.,4.5,.
Cc1ccc(C)c(NC(=O)N2CCc3ccccc3C2)c1,28.2,-10.2,-26.1,38.2,2.5,6.3
CN(C)c1ccc(-c2nn3c(-c4ccccc4Cl)nnc3s2)cc1,.,10.7,28.1,-19.6,.,.
Cc1cccc(CSc2ccc(-c3ccco3)nn2)c1,34.3,-37.6,-34.1,50.3*,-1.5,-7.0
CS/C(Nc1cc(Cl)ccc1Cl)=C(/C#N)C(=O)c1ccco1,.,7.2,-8.8,0.4,37.2*,-7.7
CCOC(=O)c1ccc(NS(=O)(=O)c2ccc(-c3coc(C)n3)cc2)cc1,9.4,-2.4,-8.5,32.0,3.7,92.8*
COc1ccc(-c2csc(NC(=O)c3c(C)noc3C)n2)cc1,33.2,0.9,-35.2,47.6*,8.9,-74.4
CCOc1cccc(-c2nc3cc(C)ccc3o2)c1,39.5,-35.2,-42.3,50.4*,.,-2.4
CCC(C)(C)NC(=O)CN(C(=O)CNS(=O)(=O)c1ccccc1)c1ccccc1,9.2,-14.8,-6.5,-3.5,0.2,100.7*
Oc1cccc(Oc2ncc(C(F)(F)F)cc2Cl)c1,14.9,3.8,-11.4,.,64.5*,.
SMILES,MITF TRPM1 HTS,LMP1 NFkB inh,TRPM1 prom inh,esBAF inh,Wnt act,C2C12 statin
Cc1cccc(NC(=S)N(C)C)c1C,-5.6,9.2,7.0,-0.9,-0.7,5.7
O=C(O)COc1ccc2occ(C(=O)c3ccccc3)c2c1,15.5,-5.4,-16.3,-0.1,5.5,-8.1
O=c1c2c3c(sc2ncn1/N=C/c1cccnc1)CCCC3,14.2,2.5,-15.0,4.7,5.5,7.2
CC(C)OC(=O)C1C(=O)CC(C)(O)C(C(=O)OC(C)C)C1c1ccc([N+](=O)[O-])cc1 (stereo not drawn),2.0,6.0,1.3,.,0.1,.
COc1ccc(NCc2nnc(SCC(=O)c3ccc(OC)cc3)o2)cc1,-1.3,-13.0,3.0,2.7,.,2.4
COc1ccc(-c2ccc([C@@H]3[C@H](C#N)N(C(=O)C4CCC4)[C@H]3CO)cc2)cc1,.,.,.,2.7,.,-28.0
